From PubChem BioAssay (EPA / NIEHS)
Results filed as inconclusive are left out. Activity calls are given as the source filed them. Rule for the calls, unless noted: active = hit-call score of the fitted dose curve at least 0.9, where 1 is the maximum; inactive = score below 0.9.

Assays:
[1] = ATG_NFI_CIS: Attagene CIS-FACTORIAL HepG2 Assay for human Nuclear Factor I (NFI) (AID 2282989); settings: HepG2 cis-regulatory reporter, NFI response element transcription; actives raise or lower the signal
How it was run: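 Transfected HepG2 liver cells, exposed 24 h, supplied total RNA for oligo(dT) reverse transcription and reporter-specific PCR. Labelled, HpaI-cut fragments were sized by capillary electrophoresis; DMSO set the baseline for bidirectional fitting.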

[2] = target: Myc proto-oncogene protein (Homo sapiens) (UniProt P01106); assay: ATG_Myc_CIS: Attagene CIS-FACTORIAL HepG2 Assay for human Myelocytomatosis (Myc) Proto-Oncogene Transcription Factor (AID 2282990); settings: HepG2, Attagene cis-reporter transcription factor activity; actives raise or lower the signal
How it was run: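 HepG2, transient MRTU transfection (cis promoters, endogenous TFs); 24 h dosing; TriZol RNA → oligo(dT) RT → PCR → 6-FAM primer extension → HpaI cut → CE. Bidirectional fit vs DMSO.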

[3] = ATG_NF_kB_CIS: Attagene CIS-FACTORIAL HepG2 Assay for human Nuclear Factor Kappa B (NF-kB) (AID 2282991); settings: HepG2 Attagene cis-factorial NF-kB reporter mRNA; actives raise or lower the signal
How it was run: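 Fluorescence of labelled RT-PCR products separated by capillary electrophoresis gives reporter mRNA levels from transfected HepG2 cells exposed 24 h; values are fitted in both directions relative to DMSO.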

[4] = ATG_NRF2_ARE_CIS: Attagene CIS-FACTORIAL HepG2 Assay for human Nuclear Factor Erythroid 2 Related Factor 2 (NFR2) response to Antioxidant Response Elements (ARE) (AID 2282992); settings: HepG2 Attagene ARE/NRF2 reporter, transcription factor activity; actives raise or lower the signal
How it was run: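 Cis-factorial assay: transfected HepG2 reporter library, 24 h dosing, mRNA readout via RT-PCR/CE; DMSO-referenced bidirectional analysis.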

[5] = ATG_Oct_MLP_CIS: Attagene CIS-FACTORIAL HepG2 Assay for human Octamer-Binding Transcription Factor (Oct) (AID 2282993); settings: HepG2 Attagene cis-factorial Oct reporter, mRNA; actives raise or lower the signal
How it was run: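 Using HepG2 cells bearing transfected cis-reporter constructs, mRNA induction was read after 24 h by fluorescent RT-PCR and capillary electrophoresis, with DMSO defining baseline for gain- or loss-of-signal fits.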

[6] = target: Cellular tumor antigen p53 (Homo sapiens) (UniProt P04637); assay: ATG_p53_CIS: Attagene CIS-FACTORIAL HepG2 Assay for human p53 Transcription Factor (AID 2282994); settings: HepG2 p53 cis-element reporter, Attagene mRNA; actives raise or lower the signal
How it was run: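 Using HepG2 hepatoma cells carrying cis-acting multiplexed reporters, mRNA induction is detected after a 24 h exposure. Gain- and loss-of-signal responses are fitted relative to DMSO-treated cells.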

[7] = target: human Peroxisome Proliferator-activated Receptor alpha (PPARa), PPARA (gene 5465) (UniProt Q07869); assay: ATG_PPARa_TRANS: Attagene TRANS-FACTORIAL HepG2 Assay for human Peroxisome Proliferator-activated Receptor alpha (PPARa) (AID 2283001; active = hit-call score of the fitted dose curve at least 0.9, where 1 is the maximum;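 for AC50: potency for gain of reporter signal over DMSO so agonist or activator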)
How it was run: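 Reporter transcripts from GAL4-UAS units in transfected HepG2 were quantified 24 h after dosing. Detection used reverse transcription, PCR, fluorescent primer extension and capillary electrophoresis, with DMSO as baseline.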

[8] = target: Peroxisome proliferator-activated receptor gamma (Homo sapiens) (UniProt P37231); assay: ATG_PPARg_TRANS: Attagene TRANS-FACTORIAL HepG2 Assay for human Peroxisome Proliferator-activated Receptor-gamma (PPARg) (AID 2283007; active = hit-call score of the fitted dose curve at least 0.9, where 1 is the maximum)
How it was run: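 Twenty-four hours after chemical dosing of transiently transfected HepG2 cells, isolated RNA was converted to cDNA, reporter sequences amplified and 6-FAM-labelled, then HpaI-digested and analysed by capillary electrophoresis. Signal increase against DMSO was fitted.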

[9] = target: Nuclear receptor subfamily 1 group I member 2 (Homo sapiens) (UniProt O75469); assay: ATG_PXR_TRANS: Attagene TRANS-FACTORIAL HepG2 Assay for human Pregnane X Receptor (PXR) (AID 2283008; active = hit-call score of the fitted dose curve at least 0.9, where 1 is the maximum)
How it was run: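 Fluorescence intensity of FAM-labelled, HpaI-digested reporter amplicons, separated by capillary electrophoresis, quantifies induction. HepG2 cells with PXR-Gal4 trans-reporter system were exposed 24 h; DMSO defines baseline.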

[10] = target: human RAR-related Orphan Receptor beta (RORb), RORB (gene 6096) (UniProt Q92753); assay: ATG_RORb_TRANS: Attagene TRANS-FACTORIAL HepG2 Assay for human RAR-related Orphan Receptor beta (RORb) (AID 2283010; active = hit-call score of the fitted dose curve at least 0.9, where 1 is the maximum)
How it was run: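 In this TRANS-format test, human HepG2 cells express chimeric NR-Gal4 fusion proteins driving GAL4-UAS reporters. After 24 h dosing, reporter transcripts are measured by fluorescent RT-PCR/capillary electrophoresis, with DMSO as negative control.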

[11] = target: human Peroxisome Proliferator-activated Receptor delta (PPARd), PPARD (gene 5467) (UniProt Q03181); assay: ATG_PPARd_TRANS: Attagene TRANS-FACTORIAL HepG2 Assay for human Peroxisome Proliferator-activated Receptor delta (PPARd) (AID 2283002; active = hit-call score of the fitted dose curve at least 0.9, where 1 is the maximum)
How it was run: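 Transient HepG2 transfection (multiple GAL4-UAS RTUs, chimeric receptor-Gal4); 24 h dosing; total RNA → oligo(dT) RT → PCR → 6-FAM primer extension → HpaI cut → CE. Positive direction vs DMSO.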

[12] = target: human Retinoic Acid Receptor beta (RARb), RARB (gene 5915) (UniProt P10826); assay: ATG_RARb_TRANS: Attagene TRANS-FACTORIAL HepG2 Assay for human Retinoic Acid Receptor beta (AID 2283004; active = hit-call score of the fitted dose curve at least 0.9, where 1 is the maximum)
How it was run: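 HepG2 cells transiently transfected with multiplexed GAL4-UAS reporter units expressing chimeric NR–Gal4 fusions; 24 h compound exposure. Reporter mRNA quantified by RT-PCR, 6-FAM labelling, HpaI digestion and capillary electrophoresis; gain-of-signal fitted against DMSO baseline.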

[13] = target: Retinoic acid receptor alpha (Homo sapiens) (UniProt P10276); assay: ATG_RARa_TRANS: Attagene TRANS-FACTORIAL HepG2 Assay for human Retinoic Acid Receptor alpha (RARa) (AID 2283005; active = hit-call score of the fitted dose curve at least 0.9, where 1 is the maximum)
How it was run: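 Reporter transcripts, measured by RT-PCR with fluorescent labeling and capillary electrophoresis after 24 h dosing, reflect activity of an exogenous human RARa–GAL4 fusion in transiently transfected HepG2. Fitted for increase relative to DMSO.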

[14] = target: human Retinoic Acid Receptor gamma (RARg), RARG (gene 5916) (UniProt P13631); assay: ATG_RARg_TRANS: Attagene TRANS-FACTORIAL HepG2 Assay for human Retinoic Acid Receptor gamma (RARg) (AID 2283009; active = hit-call score of the fitted dose curve at least 0.9, where 1 is the maximum)
How it was run: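 HepG2, RARg-GAL4 TRANS system, 24 h exposure; reporter mRNA by RT-PCR + CE fluorescence; increase over DMSO.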

Measured: AC50

Chain of Peroxisome proliferator-activated receptor gamma (Homo sapiens) (P37231 whole entry, looked up): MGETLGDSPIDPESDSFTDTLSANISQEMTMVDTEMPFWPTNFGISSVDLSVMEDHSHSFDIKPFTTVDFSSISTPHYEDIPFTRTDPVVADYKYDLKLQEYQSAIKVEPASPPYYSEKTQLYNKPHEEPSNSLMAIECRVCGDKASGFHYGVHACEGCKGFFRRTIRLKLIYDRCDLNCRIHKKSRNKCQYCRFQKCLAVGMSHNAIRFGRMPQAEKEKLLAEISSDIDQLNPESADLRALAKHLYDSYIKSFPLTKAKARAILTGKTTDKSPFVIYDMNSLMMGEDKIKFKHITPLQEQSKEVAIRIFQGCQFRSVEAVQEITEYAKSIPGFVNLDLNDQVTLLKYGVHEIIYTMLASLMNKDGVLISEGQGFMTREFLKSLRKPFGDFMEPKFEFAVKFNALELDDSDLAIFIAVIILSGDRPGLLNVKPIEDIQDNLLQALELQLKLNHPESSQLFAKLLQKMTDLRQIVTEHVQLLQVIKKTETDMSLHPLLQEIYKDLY
Chain of human Retinoic Acid Receptor gamma (RARg), RARG (gene 5916) (P13631 whole entry, looked up, the tested form may be a part): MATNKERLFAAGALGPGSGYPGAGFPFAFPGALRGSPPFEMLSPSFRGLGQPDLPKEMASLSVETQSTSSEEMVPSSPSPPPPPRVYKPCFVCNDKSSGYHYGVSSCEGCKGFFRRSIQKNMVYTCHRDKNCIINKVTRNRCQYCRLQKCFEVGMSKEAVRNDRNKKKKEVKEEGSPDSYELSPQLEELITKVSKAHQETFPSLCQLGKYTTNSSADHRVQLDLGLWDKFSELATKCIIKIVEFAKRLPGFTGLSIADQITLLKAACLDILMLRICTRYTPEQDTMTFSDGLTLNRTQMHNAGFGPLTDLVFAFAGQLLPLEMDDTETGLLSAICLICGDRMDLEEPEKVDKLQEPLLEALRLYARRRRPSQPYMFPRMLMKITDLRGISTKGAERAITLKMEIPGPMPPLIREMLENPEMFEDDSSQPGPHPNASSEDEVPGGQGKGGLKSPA
Chain of human Peroxisome Proliferator-activated Receptor delta (PPARd), PPARD (gene 5467) (Q03181 whole entry, looked up, the tested form may be a part): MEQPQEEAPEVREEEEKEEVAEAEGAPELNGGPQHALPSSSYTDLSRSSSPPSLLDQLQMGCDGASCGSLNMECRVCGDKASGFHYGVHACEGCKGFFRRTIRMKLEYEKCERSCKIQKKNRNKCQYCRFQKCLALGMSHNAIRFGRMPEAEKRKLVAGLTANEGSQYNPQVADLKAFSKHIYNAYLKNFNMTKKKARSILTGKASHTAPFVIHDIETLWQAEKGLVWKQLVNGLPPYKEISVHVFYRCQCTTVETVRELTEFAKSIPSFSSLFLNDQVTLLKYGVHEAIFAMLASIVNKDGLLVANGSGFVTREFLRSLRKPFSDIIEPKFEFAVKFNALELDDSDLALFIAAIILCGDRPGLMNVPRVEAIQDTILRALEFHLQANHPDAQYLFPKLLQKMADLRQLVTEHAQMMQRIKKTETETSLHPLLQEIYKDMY
Chain of human Retinoic Acid Receptor beta (RARb), RARB (gene 5915) (P10826 whole entry, looked up, the tested form may be a part): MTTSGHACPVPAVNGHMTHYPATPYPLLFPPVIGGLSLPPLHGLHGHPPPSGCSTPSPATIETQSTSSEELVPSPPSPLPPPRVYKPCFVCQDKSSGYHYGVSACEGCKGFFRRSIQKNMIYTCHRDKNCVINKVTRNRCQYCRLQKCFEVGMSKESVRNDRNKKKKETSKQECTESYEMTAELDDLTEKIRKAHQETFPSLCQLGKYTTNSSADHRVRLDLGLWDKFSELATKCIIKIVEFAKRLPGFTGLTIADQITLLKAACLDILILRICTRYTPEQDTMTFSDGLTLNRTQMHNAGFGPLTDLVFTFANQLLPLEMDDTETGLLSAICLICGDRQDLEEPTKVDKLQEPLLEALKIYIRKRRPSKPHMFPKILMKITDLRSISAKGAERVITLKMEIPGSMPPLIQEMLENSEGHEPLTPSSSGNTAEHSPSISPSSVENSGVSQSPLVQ
Chain of human Peroxisome Proliferator-activated Receptor alpha (PPARa), PPARA (gene 5465) (Q07869 whole entry, looked up, the tested form may be a part): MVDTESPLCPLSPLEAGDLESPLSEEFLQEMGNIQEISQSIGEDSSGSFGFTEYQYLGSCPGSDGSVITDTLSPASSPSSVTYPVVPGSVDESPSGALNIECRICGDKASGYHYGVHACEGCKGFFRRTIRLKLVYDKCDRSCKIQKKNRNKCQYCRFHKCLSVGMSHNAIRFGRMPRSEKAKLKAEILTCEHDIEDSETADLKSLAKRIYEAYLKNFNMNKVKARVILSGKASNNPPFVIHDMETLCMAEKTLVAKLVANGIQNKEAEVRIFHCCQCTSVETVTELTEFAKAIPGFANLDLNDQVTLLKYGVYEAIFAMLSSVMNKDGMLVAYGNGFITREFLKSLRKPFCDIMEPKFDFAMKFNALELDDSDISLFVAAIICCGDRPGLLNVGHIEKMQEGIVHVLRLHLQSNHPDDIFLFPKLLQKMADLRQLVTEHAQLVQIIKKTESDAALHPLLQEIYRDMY
Chain of Myc proto-oncogene protein (Homo sapiens) (P01106 whole entry, looked up): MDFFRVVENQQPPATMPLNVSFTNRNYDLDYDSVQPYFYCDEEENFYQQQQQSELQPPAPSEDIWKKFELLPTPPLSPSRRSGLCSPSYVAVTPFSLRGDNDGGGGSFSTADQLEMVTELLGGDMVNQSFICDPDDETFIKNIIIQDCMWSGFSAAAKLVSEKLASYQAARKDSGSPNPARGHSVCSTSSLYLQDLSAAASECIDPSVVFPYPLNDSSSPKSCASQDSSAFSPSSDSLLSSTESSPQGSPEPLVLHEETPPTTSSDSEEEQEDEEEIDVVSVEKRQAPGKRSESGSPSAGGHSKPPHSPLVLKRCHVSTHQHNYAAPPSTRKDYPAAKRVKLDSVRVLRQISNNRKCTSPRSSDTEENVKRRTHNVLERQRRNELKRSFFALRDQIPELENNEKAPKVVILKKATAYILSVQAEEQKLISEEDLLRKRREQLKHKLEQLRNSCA
Chain of Retinoic acid receptor alpha (Homo sapiens) (P10276 whole entry, looked up, the tested form may be a part): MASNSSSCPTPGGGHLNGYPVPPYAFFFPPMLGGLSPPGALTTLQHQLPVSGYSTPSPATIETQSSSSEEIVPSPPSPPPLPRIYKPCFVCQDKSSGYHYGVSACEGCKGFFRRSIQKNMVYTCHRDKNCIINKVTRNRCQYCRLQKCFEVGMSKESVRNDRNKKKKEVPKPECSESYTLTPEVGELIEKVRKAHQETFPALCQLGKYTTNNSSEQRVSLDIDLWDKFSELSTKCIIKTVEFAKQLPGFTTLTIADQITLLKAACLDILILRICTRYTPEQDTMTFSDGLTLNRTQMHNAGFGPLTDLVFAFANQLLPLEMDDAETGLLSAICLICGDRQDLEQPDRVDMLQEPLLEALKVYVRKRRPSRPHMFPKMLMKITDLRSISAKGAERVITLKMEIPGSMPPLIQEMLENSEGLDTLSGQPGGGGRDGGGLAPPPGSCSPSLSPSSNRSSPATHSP
Chain of human RAR-related Orphan Receptor beta (RORb), RORB (gene 6096) (Q92753 whole entry, looked up, the tested form may be a part): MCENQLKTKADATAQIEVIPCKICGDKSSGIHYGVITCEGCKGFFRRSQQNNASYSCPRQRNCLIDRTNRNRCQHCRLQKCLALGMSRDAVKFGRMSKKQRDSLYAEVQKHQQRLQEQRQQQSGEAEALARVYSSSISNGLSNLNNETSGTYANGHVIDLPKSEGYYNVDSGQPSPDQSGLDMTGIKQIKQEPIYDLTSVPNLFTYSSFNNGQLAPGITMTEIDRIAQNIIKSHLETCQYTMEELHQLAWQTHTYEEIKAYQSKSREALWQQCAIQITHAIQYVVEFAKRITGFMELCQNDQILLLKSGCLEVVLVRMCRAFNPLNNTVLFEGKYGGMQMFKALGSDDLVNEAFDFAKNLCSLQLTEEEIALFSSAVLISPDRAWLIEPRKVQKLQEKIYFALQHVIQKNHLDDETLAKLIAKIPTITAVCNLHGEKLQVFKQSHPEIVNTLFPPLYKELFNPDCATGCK
Chain of Cellular tumor antigen p53 (Homo sapiens) (P04637 whole entry, looked up): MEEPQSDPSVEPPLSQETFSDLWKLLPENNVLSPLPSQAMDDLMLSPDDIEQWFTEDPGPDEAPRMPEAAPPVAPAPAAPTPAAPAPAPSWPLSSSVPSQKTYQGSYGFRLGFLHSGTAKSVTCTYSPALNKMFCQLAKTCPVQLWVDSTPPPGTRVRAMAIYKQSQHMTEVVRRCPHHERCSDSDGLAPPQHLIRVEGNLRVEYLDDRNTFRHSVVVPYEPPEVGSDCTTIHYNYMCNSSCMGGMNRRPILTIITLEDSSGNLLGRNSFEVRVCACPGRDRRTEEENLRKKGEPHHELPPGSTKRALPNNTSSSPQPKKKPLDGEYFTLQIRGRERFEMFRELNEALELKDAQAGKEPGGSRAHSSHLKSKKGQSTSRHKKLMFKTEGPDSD
Chain of Nuclear receptor subfamily 1 group I member 2 (Homo sapiens) (O75469 whole entry, looked up, the tested form may be a part): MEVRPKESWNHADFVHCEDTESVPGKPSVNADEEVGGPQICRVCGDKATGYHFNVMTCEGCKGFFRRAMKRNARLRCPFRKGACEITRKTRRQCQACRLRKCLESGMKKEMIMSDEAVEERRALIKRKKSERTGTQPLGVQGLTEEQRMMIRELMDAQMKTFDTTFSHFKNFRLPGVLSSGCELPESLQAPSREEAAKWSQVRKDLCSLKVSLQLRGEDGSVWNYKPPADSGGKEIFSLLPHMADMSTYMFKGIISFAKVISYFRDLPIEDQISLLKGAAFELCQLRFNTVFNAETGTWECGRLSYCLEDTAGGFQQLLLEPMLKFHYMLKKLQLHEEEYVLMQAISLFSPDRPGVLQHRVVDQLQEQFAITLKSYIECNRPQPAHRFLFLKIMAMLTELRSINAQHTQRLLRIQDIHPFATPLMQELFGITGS

O=C(O)Cc1cccc2ccccc12
inactive: [1] | [2] | [3] | [4] | [5] | [6] | [7] | [9] | [10]
active: [8] 69 µM

COc1cc2ncnc(Nc3cccc(Cl)c3)c2cc1OC
inactive: [1] | [2] | [4] | [7] | [11] | [9]
active: [3] 40.8 µM | [5] 25 µM | [6] 1.57 µM

CCCC(=O)c1cc(O)c(O)cc1O
inactive: [1] | [2] | [3] | [4] | [5] | [6] | [7] | [8] | [9]

c1ccc2[nH]ccc2c1
inactive: [1] | [2] | [3] | [4] | [5] | [6] | [7] | [11] | [8] | [10]

C=C[C@@H](C)CCC=C(C)C
inactive: [1] | [2] | [3] | [4] | [5] | [6] | [7] | [11] | [9] | [10]

O=C(Nc1ccccc1)c1cc([N+](=O)[O-])ccc1Cl
active: [4] 34.6 µM | [6] 68.6 µM | [8] 19.8 µM | [9] 3.82 µM
inactive: [1] | [2] | [3] | [5] | [7] | [11] | [10]

CC(O)C(C)O (centres undefined)
inactive: [1] | [2] | [3] | [4] | [5] | [6] | [7] | [11] | [9] | [10]

O=C(O)CCCCCCCC(=O)O
inactive: [1] | [2] | [3] | [4] | [5] | [6] | [7] | [12] | [13] | [8] | [14]

C=CC(=O)OCCOCCOCC
active: [3] 9.52 µM | [4] 26 µM | [8] 17 µM | [9] 40 µM
inactive: [1] | [2] | [5] | [6] | [7] | [12] | [13] | [14] | [10]

CCC(O)CO (centres undefined)
inactive: [1] | [2] | [3] | [4] | [5] | [6] | [7] | [11] | [9]

O=C1c2ccccc2C(=O)N1SC1CCCCC1
inactive: [1] | [2] | [3] | [5] | [7] | [11] | [9]
active: [4] 65.4 µM | [6] 167 µM

CCN(CC)c1ccc(C(=C2C=CC(=[N+](CC)CC)C=C2)c2ccc(S(=O)(=O)O)cc2S(=O)(=O)[O-])cc1
inactive: [1] | [2] | [3] | [4] | [5] | [6] | [7] | [11] | [8] | [9] | [10]

CCCCCCCCCCCCCOS(=O)(=O)O
inactive: [1] | [2] | [3] | [4] | [5] | [6] | [11] | [9]
active: [7] 3.35 µM | [8] 12 µM

O=c1[nH]nnc2ccccc12
inactive: [1] | [2] | [3] | [4] | [5] | [6] | [7] | [11] | [9]

CCCCCCCCCCCCCCCC(=O)O
inactive: [1] | [2] | [3] | [4] | [5] | [6] | [12] | [13] | [8] | [10]
active: [7] 26.5 µM

CCC(C)CCCC(C)(C)O (centres undefined)
inactive: [1] | [2] | [3] | [4] | [5] | [6] | [7] | [12] | [8] | [9] | [14] | [10]

O=Nc1ccc(Nc2ccccc2)cc1
inactive: [2] | [7] | [11] | [9] | [10]
active: [1] 56.4 µM | [3] 12.1 µM | [4] 7.16 µM | [5] 33.4 µM | [6] 54.3 µM | [8] 26.6 µM

O=S(=O)(O)c1ccc(O)c2ncccc12
inactive: [1] | [2] | [3] | [4] | [5] | [6] | [7] | [11] | [10]

CCCCCCCCCCCCN(CCCCCCCCCCCC)CCCCCCCCCCCC
inactive: [1] | [2] | [3] | [4] | [5] | [6] | [7] | [11] | [9] | [10]

NNc1nc(-c2ccc(N)cc2)cs1
inactive: [1] | [2] | [3] | [4] | [5] | [6] | [7] | [11] | [8] | [9] | [10]

CCCc1ccccc1O
inactive: [1] | [2] | [3] | [4] | [5] | [6] | [7] | [8]

NC(=O)Nc1ccc(Cl)cc1
inactive: [1] | [2] | [3] | [4] | [5] | [6] | [7] | [11] | [8] | [9] | [10]

Clc1ccc(Cl)c(Cl)c1Cl
inactive: [1] | [2] | [3] | [4] | [5] | [6] | [7] | [11] | [9]

O=C(Oc1ccccc1)c1ccc(O)cc1
inactive: [1] | [2] | [3] | [4] | [5] | [6] | [7] | [11] | [8] | [9] | [10]
